From PubChem BioAssay AID628 (Vanderbilt High Throughput Screening Facility, 2007)
Out of some 64,000 compounds screened, about 2,200 (3.4%) were called active. This is one part of a sample in which actives are shown more often than they occur. Unmarked numbers belong to inactive results.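 The calls were made as follows: active = calcium fluorescence response, raw or row-and-column corrected B-score, differing from the plate sample mean either way at a set confidence level, mostly lower; inactive = the rest.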

Target: Muscarinic acetylcholine receptor M1 (Rattus norvegicus) (UniProt P08482)
Sequence (P08482 whole entry, looked up): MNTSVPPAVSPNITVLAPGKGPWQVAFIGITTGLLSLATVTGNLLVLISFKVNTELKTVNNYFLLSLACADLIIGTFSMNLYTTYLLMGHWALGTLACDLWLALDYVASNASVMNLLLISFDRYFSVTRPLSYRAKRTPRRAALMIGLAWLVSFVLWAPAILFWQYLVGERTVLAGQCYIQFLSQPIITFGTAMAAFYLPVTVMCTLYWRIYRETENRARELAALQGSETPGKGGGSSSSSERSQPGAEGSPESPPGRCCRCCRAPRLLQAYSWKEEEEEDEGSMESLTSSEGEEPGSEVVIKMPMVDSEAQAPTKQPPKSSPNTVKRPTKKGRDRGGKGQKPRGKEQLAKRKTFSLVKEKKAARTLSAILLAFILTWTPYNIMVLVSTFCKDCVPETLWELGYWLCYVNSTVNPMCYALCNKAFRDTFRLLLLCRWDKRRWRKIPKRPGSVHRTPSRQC
Assay: blocks the rat M1 muscarinic receptor response to acetylcholine (AID 628)
Settings: CHO-M1 cells, Fluo-4 calcium, ACh EC80 antagonist mode; at 10 µM; active compounds read low

| Structure (SMILES) | B-score |
| --- | --- |
| COc1ccc(Br)cc1/C=N/n1c(C)nnc1C | 0.304 |
| Cn1nc(-c2ccc(Cl)cc2)c2cc(C(=O)NCc3ccco3)sc21 | 0.443 |
| CCn1c(=N)c(C(=O)NCCCOC)cc2c(=O)n3cccc(C)c3nc21 | -0.808 |
| COC(=O)C1=CN(C)C=C(C(=O)OC)C1c1ccc(Cl)cc1Cl | 1.15 |
| COC(=O)c1cc(Cl)c(NC(=O)c2ccco2)cc1OC | 0.0739 |
| Cc1n[nH]c(C)c1S(=O)(=O)N1CCCC(C(=O)NCC2COc3ccccc3O2)C1 (stereo not drawn) | 0.422 |
| C=CCn1c(=N)n(CC(O)COc2ccc(OC)cc2)c2ccccc21 (stereo not drawn) | 0.0139 |
| CCOc1cc(/C=N/n2cnnc2)c(Br)cc1O | 0.717 |
| CC(C)(CSc1nncn1/N=C/c1ccco1)NS(=O)(=O)c1ccc(Cl)cc1 | -0.0125 |
| Cc1ccc(-c2csc3nnc(SCC(=O)NCc4ccco4)n23)cc1 | -10.4 (active) |
| CCCN1CC=C2C(C#N)=C(N)C(C#N)(C#N)C(c3cc(OC)ccc3OC)C2C1 (stereo not drawn) | -2.33 (active) |
| c1ccc(-n2ncc(-c3nn[nH]n3)n2)cc1 | 2.54 |
| COC(=O)Nc1c(C)n(C)n(-c2ccccc2)c1=O | -0.678 |
| COc1ccc(CCNC(=O)CCn2c(=O)oc3ccccc32)cc1OC | 0.0532 |
| O=C(CSc1nnnn1C1CCCC1)Nc1ccc2c(c1)OCCO2 | -1.53 |
| Cc1ccc(C(c2sc3nc(C)nn3c2O)N2CCN(c3ccccc3)CC2)cc1 (stereo not drawn) | 0.39 |
| COC(=O)c1sc(=S)n(-c2ccccc2)c1N | 0.339 |
| Cc1ccc(C(=O)NC2CC(C)(C)NC(C)(C)C2)c(C)c1 | 0.35 |
| O=c1ccc2cc(S(=O)(=O)N3CCN(c4ccccc4)CC3)ccc2o1 | 3.23 (active) |
| CCOc1ccc(-c2nnn(CC(=O)N3CCN(c4ccc(OC)cc4)CC3)n2)cc1OCC | 0.00223 |
| CS(=O)(=O)N(CC(=O)N1CCOCC1)c1ccc2c3c(cccc13)CC2 | 0.0978 |
| COc1ccc(-n2nnnc2SCC(=O)c2ccc(OC)c(OC)c2)cc1 | -0.785 |
| OC(COc1cccc2ccccc12)CN1CCN(c2ccccn2)CC1 (stereo not drawn) | -0.255 |
| CCOC(=O)CSc1nnc(NC(=O)c2cccc(S(=O)(=O)N3CCCC3)c2)s1 | 0.563 |
| COc1ccc2oc(=O)c(C(=O)N3CCN(c4ccccc4F)CC3)cc2c1 | 0.203 |

| Structure (SMILES) | B-score |
| --- | --- |
| C=CCSc1nc2ccccc2[nH]1 | -3.2 (active) |
| Cc1ccnc(SCCn2c(N(C)Cc3ccccc3)nc3c2c(=O)n(C)c(=O)n3C)n1 | 0.589 |
| CCOC(=O)N1CCN(CC(=O)Nc2cc(C)nn2-c2nc3ccccc3s2)CC1 | -2.41 (active) |
| CC1CCCC(C)N1CCCNC(=O)c1cc2c(=O)n(C)c3ccccc3c2n1C (stereo not drawn) | -3.75 (active) |
| O=C(O)c1ccc(NS(=O)(=O)c2cccc3nsnc23)cc1 | 1.18 |
| COC(=O)c1ccc(NC(=O)C(C)N2C(=O)c3ccccc3C2=O)cc1 (stereo not drawn) | 0.608 |
| Cc1ccccc1N1C(=O)C2ON(c3ccccc3)C(c3ccncc3)C2C1=O (stereo not drawn) | -0.292 |
| O=C(OCc1ccccc1F)c1ccc2c(c1)OCCO2 | 0.0701 |
| CC1Oc2ccccc2N(Cc2cccnc2)C1=O (stereo not drawn) | 1.07 |
| c1ccc2c(c1)OCC(CNc1ncnc3nc[nH]c13)O2 (stereo not drawn) | -5.49 (active) |
| CCOC(=O)C1CCN(C(=O)C2CCN(S(=O)(=O)N3CCCC3)CC2)CC1 | -0.822 |
| CCC1(C)Cc2c(sc3nc4n(c(=O)c23)CCCS4)CO1 (stereo not drawn) | -1.1 (active) |
| O=C(COC(=O)c1ccc2c(c1)OCCO2)NCc1ccccc1 | 0.116 |
| O=C(CSc1nnc2scc(-c3ccc(F)cc3)n12)NCc1ccco1 | -0.509 |
| Cc1ccc(-c2noc(CCC(N)=O)n2)cc1 | 0.182 |
| Cc1nc(SCC(=O)Nc2cc(C)on2)c2c3c(sc2n1)CCCC3 | -0.235 |
| CC1(C)Cc2c(sc3nc4n(c(=N)c23)CCCCC4)CO1 | -2.66 (active) |
| CCOC(=O)C1CCN(C(=O)Nc2ccc(Cl)cc2)CC1 | -0.00301 |
| CCCOc1ccc2c3c(c(=O)oc2c1OCCC)CCC3 | -0.182 |
| O=C(CSc1nc2ccccc2o1)N1CCN(c2ccc(Cl)cc2)CC1 | -0.0538 |
| Cc1nn(CC(=O)Nc2ccc3c(c2)nc(CN2CCCCC2)n3C)c(=O)c2ccccc12 | -0.553 |
| CCOC(=O)N1CC=C2C(C#N)=C(N)C(C#N)(C#N)[C@H](c3cccs3)[C@H]2C1 | 0.673 |
| COc1ccc(C2C(C#N)=C(N)Oc3cc(N)ccc32)cc1OC (stereo not drawn) | 0.645 |
| O=C(NC1=NCCS1)c1ccc(Cl)s1 | -2.35 (active) |
| O=C(NCCCNC(=O)NC1CCCCC1)NC1CCCCC1 | 0.589 |

| Structure (SMILES) | B-score |
| --- | --- |
| Cc1c(NC(=O)C(C)OC(=O)c2cc3c4ccccc4n(C)c3s2)c(=O)n(-c2ccccc2)n1C (stereo not drawn) | 0.392 |
| O=C(c1ccco1)N1CCN(c2cccc(Cl)c2)CC1 | -0.702 |
| Cn1nnnc1SCC(=O)N1CCN(C(c2ccccc2)c2ccccc2)CC1 | -2.4 |
| CC(C)Oc1ccc(C(=O)Nc2cc(=O)n(C)c(=O)n2C)cc1 | -0.0919 |
| COc1ccc(OC)c(C(=O)c2coc3ccc(OC)cc23)c1 | -1.32 |
| O=C(CSc1nnc(-c2cccs2)n1Cc1ccco1)c1ccc2c(c1)OCO2 | 0.219 |
| O=C(NCCc1ccc2c(c1)OCCO2)c1cc2ccccc2o1 | -3.3 (active) |
| CCOC(=O)c1c(-c2ccc(C)cc2C)csc1NC(=O)CSc1nnnn1C | -1.47 (active) |
| COc1ccc(CCNC(=O)CCCCn2c(=O)[nH]c3ccccc3c2=O)cc1OC | -0.359 |
| O=C(O)c1cc(S(=O)(=O)N2CCCCCC2)c(Cl)cc1Cl | -0.939 |
| CCCCN(CCCC)C(=O)CCS(=O)(=O)c1ccc2c(c1)n(C)c(=O)c(=O)n2C | -3.55 (active) |
| COC(=O)COc1ccc2oc(=O)cc(C)c2c1 | 0.286 |
| COC(=O)C1=C(C)Nc2ncnn2C1c1ccco1 (stereo not drawn) | 0.342 |
| COC(=O)c1ccc(NC(=O)CN(c2ccc(C)cc2)S(=O)(=O)c2c(C)n[nH]c2C)cc1 | -1.39 (active) |
| Cc1nc2ncnn2c(C)c1CCC(=O)N1CCN(C(=O)c2ccco2)CC1 | -0.557 |
| CC(=O)N1C(=O)C2(Nc3ccccc3N2)c2ccccc21 | -0.00551 |
| COC(=O)CNC(=O)c1ccc2c(c1)S(=O)(=O)c1ccccc1C2=O | -0.0488 |
| Cc1ccc(Cc2cncc(O)c2)cc1S(=O)(=O)O | -0.895 |
| Cn1cc(S(=O)(=O)N2CCC(Cc3ccccc3)CC2)c(=O)n(C)c1=O | 1.21 |
| N#Cc1c2c(c(N3CCN(CCO)CC3)n3c1nc1ccccc13)CCCC2 | -0.206 |
| CCOC(=O)Cn1c2c(c(-c3ccccc3OC)cc1=O)CCCC2 | -0.0571 |
| CCOC(=O)CSc1nnc(NC(=O)c2cccc(S(=O)(=O)N3CCCCC3)c2)s1 | -1.2 |
| CC12CCC(C(=O)N(CCC#N)CCC#N)(CC1=O)C2(C)C (stereo not drawn) | 0.00852 |
| C=CCOC(=O)C1=C(C)OC(N)=C(C#N)C1c1ccc(F)cc1 (stereo not drawn) | 0.263 |
| CCCN(CCC)CCNC(=O)c1cc2c(C)nc3ccccc3c2o1 | 0.00891 |

| Structure (SMILES) | B-score |
| --- | --- |
| Oc1ccc(Cl)cc1/C=N/c1nc2ccccc2[nH]1 | 0.265 |
| O=C(CCCN1C(=O)C2C3C=CC(C3)C2C1=O)N1CCN(c2ccccc2)CC1 (stereo not drawn) | -0.518 |
| Cc1cc(NC(=O)COc2ccc(Cl)cc2Cl)n(CCC#N)n1 | -0.163 |
| O=C(c1ccco1)N1CCN=C1SCc1cccc(Cl)c1 | -2.85 (active) |
| CCOC(=O)C1CCN(c2ncnc3c2oc2ccc(Br)cc23)CC1 | 1.09 |
| O=C(CN1CCN(C2CCCCC2)CC1)Nc1ccccc1N1CCCCC1 | -0.00297 |
| C=CCNC(=O)C12CC3CC(C1)CC(C(=O)NCC=C)(C3)C2 | 0.561 |
| Cn1cccc1C(=O)NC(=O)COC(=O)Cc1coc2ccc3ccccc3c12 | -0.0274 |
| CCn1c(=O)cc(OCC(=O)NCCCN2CCN(c3cccc(Cl)c3)CC2)c2ccccc21 | -2.45 (active) |
| CC1=Nn2c(nnc2-c2ccccc2)SC1 | -3.94 (active) |
| Cc1ccc(C)n1-c1ccncc1 | -0.0105 |
| COC(=O)c1cc(OC)c(OC)cc1NC(=O)C1CCCO1 (stereo not drawn) | -0.418 |
| CC(C)c1nnc(NC(=O)C2CCCN2S(=O)(=O)c2ccc(Cl)cc2)s1 (stereo not drawn) | 0.566 |
| CCCCCC(=O)Nc1ccc2oc(-c3ccncc3)nc2c1 | 0.442 |
| CCN(CCCCOC(=O)c1ccc(OC)c(OC)c1)C(C)Cc1ccc(OC)cc1 (stereo not drawn) | -14.7 (active) |
| COc1ccc(C(C)=O)cc1COC(=O)Cn1cnc2ccccc2c1=O | 0.139 |
| O=C(O)CN(Cc1ccco1)S(=O)(=O)c1ccccc1 | 0.346 |
| CC(NC(=O)COc1ccccc1)C(=O)NC1=NCCS1 (stereo not drawn) | -0.755 |
| N#CNC1=NCN(CCc2ccccc2)CN1 | -0.391 |
| CCC(C)(NC(=O)c1ccccn1)C(=O)NC1CCCCC1 (stereo not drawn) | -3.41 (active) |
| c1ccc(-c2cc(-c3nnc4sc(-c5ccccn5)nn34)[nH]n2)cc1 | -2.66 (active) |
| CC1CCC(NS(=O)(=O)c2ccc3c(c2)n(C)c(=O)c(=O)n3C)CC1 (stereo not drawn) | -0.853 |
| COc1ccc(N2C(=O)c3cccc4cccc(c34)C2=O)nn1 | 0.203 |
